Source: PubChem (Sanford-Burnham Center for Chemical Genomics)
In the library only some 31% were active in any assay of this set; here they are far more common.
CYP2C9 inhib – blockers of cytochrome P450 2C9 activity – biochemical, luminescence, ADME assay, primary screen. hit rate 20% among 96,000. CYP2C9 Supersomes, luciferin-H conversion. AID 777, 2007. inhibition, % at 5 µM;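 active = blocking of liver enzyme CYP2C9 beyond about 50% at 5 µM, limit read from the data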
Target sequence (P11712 whole entry, looked up): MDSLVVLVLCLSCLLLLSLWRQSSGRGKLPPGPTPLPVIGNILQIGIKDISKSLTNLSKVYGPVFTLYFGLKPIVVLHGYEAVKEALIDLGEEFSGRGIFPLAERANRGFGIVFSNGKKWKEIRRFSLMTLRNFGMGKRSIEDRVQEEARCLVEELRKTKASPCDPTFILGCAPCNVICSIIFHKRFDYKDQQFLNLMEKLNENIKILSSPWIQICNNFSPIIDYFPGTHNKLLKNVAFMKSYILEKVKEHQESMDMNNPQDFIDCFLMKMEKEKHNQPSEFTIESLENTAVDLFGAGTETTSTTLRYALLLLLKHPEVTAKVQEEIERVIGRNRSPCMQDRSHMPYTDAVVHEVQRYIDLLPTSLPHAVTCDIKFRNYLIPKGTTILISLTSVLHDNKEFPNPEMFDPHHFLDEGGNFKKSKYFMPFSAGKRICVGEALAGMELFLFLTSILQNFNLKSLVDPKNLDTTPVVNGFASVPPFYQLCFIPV
CYP2C9 act – human CYP2C9 activators, primary screen, biochemical, luminescence. Cytochrome P450 2C9 (Homo sapiens), P11712. recombinant CYP2C9, luciferin-H conversion; active compounds read high; factor 1 = untreated enzyme, 0 = blocked. activation factor at 5 µM. hit rate 1.4% among 96,000. AID 1024, 2008;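 active = activation factor of 2 or more for CYP2C9 at a 5 µM dose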
PLAP activator – PLAP enzyme activators, biochemical, luminescence, HTS | purified PLAP enzyme, luminescent substrate read-out; active compounds read high | Alkaline phosphatase, placental type (Homo sapiens), P05187 | activation fold at 20 µM | hit rate 1.2% among 96,000; in the data active = activation fold above about 2
CYP2C19 activ – human CYP2C19 activators, primary screen, biochemical, luminescence; recombinant CYP2C19, luciferin-H EGE luminescence; active compounds read high; 0 = fully inhibited enzyme, 1 = untreated enzyme; AID 1025, 2008; activation factor at 5 µM; 96,000 tested, under 10 active; Cytochrome P450 2C19 (Homo sapiens), P33261;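 active = activation factor of at least 2 at 5 µM in the primary screen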
CYP2C19 inh – blockers of cytochrome P450 2C19 activity – biochemical, luminescence, ADME assay, primary screen | P33261 | CYP2C19 Supersomes, luciferin-H EGE luminescence, 30 min | inhibition, % at 5 µM | hit rate 21% among 96,000 | AID 778, 2007;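 active = CYP2C19 inhibition above a set limit at 5 µM in the primary screen, cut at about 50% in these data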
A number is an active result.

Results for Cc1nc2cc(F)ccc2n1C1CCN(Cc2nnnn2CCc2ccccc2)CC1 ?
CYP2C9 inhib: 62; CYP2C9 act: inactive; PLAP activator: inactive; CYP2C19 activ: inactive; CYP2C19 inh: 62

What do the screens show for `CC(C)CC(=O)NC(Oc1ccc(Cl)cc1)C(Cl)(Cl)Cl` (centres undefined)?
CYP2C9 inhib: inactive; CYP2C9 act: inactive; PLAP activator: inactive; CYP2C19 activ: inactive; CYP2C19 inh: 82

What do the screens show for `CCCCn1c(N)c(C(=O)NCc2cccs2)c2nc3ccccc3nc21`?
CYP2C9 inhib: inactive; CYP2C9 act: inactive; PLAP activator: inactive; CYP2C19 activ: inactive; CYP2C19 inh: inactive

How did CCSc1cc(C2C(C#N)=C(N)Oc3n[nH]c(C)c32)c(C)o1 (centres undefined) do in these assays?
CYP2C9 inhib: 67; CYP2C9 act: inactive; PLAP activator: inactive; CYP2C19 activ: inactive; CYP2C19 inh: 92

Results for CCCCCCOc1ccc(CN2CCN(CC)CC2)cc1 ?
CYP2C9 inhib: inactive; CYP2C9 act: inactive; PLAP activator: inactive; CYP2C19 activ: inactive; CYP2C19 inh: inactive

How did C=CP(=O)(O)c1ccccc1 do in these assays?
CYP2C9 inhib: inactive; CYP2C9 act: inactive; PLAP activator: inactive; CYP2C19 activ: inactive; CYP2C19 inh: inactive

How did COc1ccccc1CN1CCCCC1c1cccnc1 (centres undefined) do in these assays?
CYP2C9 inhib: inactive; CYP2C9 act: inactive; PLAP activator: inactive; CYP2C19 activ: inactive; CYP2C19 inh: 50

Results for Fc1ccc2c(c1)nnn2C1CCN(Cc2nnnn2C2CCCCC2)CC1 ?
CYP2C9 inhib: 75; CYP2C9 act: inactive; PLAP activator: inactive; CYP2C19 activ: inactive; CYP2C19 inh: 67

What do the screens show for `COc1cc(C2NCc3ccccc3-n3cccc32)ccc1O` (centres undefined)?
CYP2C9 inhib: 66; CYP2C9 act: inactive; PLAP activator: inactive; CYP2C19 activ: inactive; CYP2C19 inh: 73

What do the screens show for `CC(C)n1cc(C(=O)N(CC(=O)NC2CCCC2)Cc2ccccc2)cn1`?
CYP2C9 inhib: inactive; CYP2C9 act: inactive; PLAP activator: inactive; CYP2C19 activ: inactive; CYP2C19 inh: inactive

How did CC12CN3CCN(C1)CC(C)(C3)C2=NO do in these assays?
CYP2C9 inhib: inactive; CYP2C9 act: inactive; PLAP activator: inactive; CYP2C19 activ: inactive; CYP2C19 inh: inactive

Results for CCCCCCn1c(O)c(C=NCCCn2ccnc2)c(=O)[nH]c1=O ?
CYP2C9 inhib: 93; CYP2C9 act: inactive; PLAP activator: inactive; CYP2C19 activ: inactive; CYP2C19 inh: inactive

What do the screens show for `COc1ccc(CCNCc2ccccn2)cc1OC`?
CYP2C9 inhib: inactive; CYP2C9 act: inactive; PLAP activator: inactive; CYP2C19 activ: inactive; CYP2C19 inh: inactive

How did O=c1[nH]c(=S)n(Cc2ccc(F)cc2)c(O)c1C=NCc1cccnc1 do in these assays?
CYP2C9 inhib: inactive; CYP2C9 act: inactive; PLAP activator: inactive; CYP2C19 activ: inactive; CYP2C19 inh: 66

What do the screens show for `COc1ccc(CCNC(=O)c2c(N)n(CCN3CCOCC3)c3nc4ccccc4nc23)cc1OC`?
CYP2C9 inhib: 83; CYP2C9 act: inactive; PLAP activator: inactive; CYP2C19 activ: inactive; CYP2C19 inh: 54

How did Cc1ccc(Cn2nnnc2CN2CCC(n3nnc4cc(C)ccc43)CC2)cc1 do in these assays?
CYP2C9 inhib: 96; CYP2C9 act: inactive; PLAP activator: inactive; CYP2C19 activ: inactive; CYP2C19 inh: 91

Results for Cc1nc2ccc(Cl)cn2c1P(=S)(N1CCOCC1)N1CCOCC1 ?
CYP2C9 inhib: inactive; CYP2C9 act: inactive; PLAP activator: inactive; CYP2C19 activ: inactive; CYP2C19 inh: inactive

How did CC(C)N1C(=O)CCC1C(=O)N1CCC2(CC1)OCCO2 (centres undefined) do in these assays?
CYP2C9 inhib: inactive; CYP2C9 act: inactive; PLAP activator: inactive; CYP2C19 activ: inactive; CYP2C19 inh: inactive

What do the screens show for `CCOP(=S)(OCC)SCC(=O)NC(C)(CC)C(=O)O` (centres undefined)?
CYP2C9 inhib: 84; CYP2C9 act: inactive; PLAP activator: inactive; CYP2C19 activ: inactive; CYP2C19 inh: inactive

How did CC(=O)OC1N=C(c2ccccc2)c2cc(Br)ccc2N(C)C1=O (centres undefined) do in these assays?
CYP2C9 inhib: inactive; CYP2C9 act: inactive; PLAP activator: inactive; CYP2C19 activ: inactive; CYP2C19 inh: inactive

What do the screens show for `Cc1ccc(OCC(=O)N2CCN(CC3CC4C=CC3C4)CC2)cc1` (centres undefined)?
CYP2C9 inhib: inactive; CYP2C9 act: inactive; PLAP activator: inactive; CYP2C19 activ: inactive; CYP2C19 inh: inactive

How did O=C(Cc1ccc(Br)cc1)N1CCN(Cc2ccccc2)CC1 do in these assays?
CYP2C9 inhib: 87; CYP2C9 act: inactive; PLAP activator: inactive; CYP2C19 activ: inactive; CYP2C19 inh: 84

What do the screens show for `CCOC(=O)c1cc(C(O)(C(=O)OC)C(F)(F)F)c(/N=C/N(C)C)o1` (centres undefined)?
CYP2C9 inhib: inactive; CYP2C9 act: inactive; PLAP activator: inactive; CYP2C19 activ: inactive; CYP2C19 inh: inactive

Results for CCC(=NC1CC1)c1c(O)n(C2CCCCC2)c(=O)[nH]c1=O ?
CYP2C9 inhib: inactive; CYP2C9 act: inactive; PLAP activator: inactive; CYP2C19 activ: inactive; CYP2C19 inh: 99

What do the screens show for `CCCC1=C(C(=O)OCC)C2(C(=O)Nc3ccc(C)cc32)C(C#N)=C(N)O1` (centres undefined)?
CYP2C9 inhib: 51; CYP2C9 act: inactive; PLAP activator: inactive; CYP2C19 activ: inactive; CYP2C19 inh: 62

What do the screens show for `CCOC(=O)N(C)c1ccc(C(O)(C(=O)OCC)C(F)(F)F)cc1` (centres undefined)?
CYP2C9 inhib: 70; CYP2C9 act: inactive; PLAP activator: inactive; CYP2C19 activ: inactive; CYP2C19 inh: 61

How did O=c1c2cc([N+](=O)[O-])ccc2nc(CN2CCOCC2)n1-c1ccccc1F do in these assays?
CYP2C9 inhib: inactive; CYP2C9 act: inactive; PLAP activator: inactive; CYP2C19 activ: inactive; CYP2C19 inh: inactive

How did Cc1ccc(-c2cc(C(F)F)n3ncc(C(=O)N4CCC5(CC4)OCCO5)c3n2)cc1 do in these assays?
CYP2C9 inhib: inactive; CYP2C9 act: inactive; PLAP activator: inactive; CYP2C19 activ: inactive; CYP2C19 inh: inactive

What do the screens show for `Cc1nc2ccccc2c(=O)n1-c1cccc(O)c1`?
CYP2C9 inhib: inactive; CYP2C9 act: inactive; PLAP activator: inactive; CYP2C19 activ: inactive; CYP2C19 inh: inactive

What do the screens show for `Oc1ccc(/C=N/NP(=S)(c2ccccc2)c2ccccc2)cc1O`?
CYP2C9 inhib: 99; CYP2C9 act: inactive; PLAP activator: inactive; CYP2C19 activ: inactive; CYP2C19 inh: 90

Results for Cc1nc2nc(SCC(=O)N3CCC4(CC3)OCCO4)nn2c(C)c1Cc1ccccc1 ?
CYP2C9 inhib: inactive; CYP2C9 act: inactive; PLAP activator: inactive; CYP2C19 activ: inactive; CYP2C19 inh: inactive
